From ChEMBL document CHEMBL3988442, “University of Dundee, Small-Polar-MMV Screening Library” (2021) come the findings set out here.

About 13,000 (27%) of roughly 48,000 compounds showed an effect of 50% or more. The list shows a part of the results.

In the experiment the test system is Wolbachia pipientis. In words: Anti-Wolbachia Cell-Based Screen. Further details: scale not given: in the data most compounds retested in dose-response had high values. Particulars: 5 µM. The format is functional.
With `CCn1cnnc1CNC(=O)N(C)Cc1ccccc1OC`, the “Percent Effect” value amounted to -13.71%.
To `CCc1nc(C2CCCN2C(=O)CCCOc2cccc(F)c2)no1` (centres undefined) belongs -10.09%; to `Cc1c[nH]cc1C(=O)N1CCN(Cc2nc(C(C)C)no2)CC1`, -4.204%.
With `CNC(=O)c1cccc(NC(=O)NC(C)CCc2cccn2C)c1C` (centres undefined) the figure was -20.84%; with `Cc1c(Br)cccc1C(=O)NC(C)CN1CCCC1=O` (centres undefined), -7.738%; with `O=C(COCCOc1ccccc1)N1CCCC(n2ccnc2)C1` (centres undefined), 75.36%.
On to `Cc1nnc(CN(C)Cc2nc3c(s2)CCCC3)o1`, for which the “Percent Effect” value was -39.73%.
To `Cl.Cl.c1c(CN2CCCC2)nc2n1CCNC2` belongs 4.335%.
With `c1cnc(N2CCOCC3(CCN(c4cnccn4)CC3)C2)nc1` the figure was -29.45%; with `CC1CCCN(C(=O)c2cccc(CS(C)(=O)=O)c2)C1` (centres undefined), -2.941%; with `CC(C)(C)CN1CCC[C@H]1c1nc(-c2cncnc2N)no1`, -5.651%.
For the molecule `O=C(c1ccncc1)N1Cc2ccccc2OC2(CCOCC2)C1`, the “Percent Effect” value was -8.514%.
With `COc1ncc(-c2cc(NCCN(C)C)nc3[nH]ccc23)c(OC)n1` the figure was -3.716%; with `C=C(C)CN(CC)S(=O)(=O)c1ccccc1C#N`, -2.977%.
To `COC(=O)CNC(=O)c1ccc(OC2CCN(S(C)(=O)=O)CC2)c(Cl)c1` belongs -7.47%; to `Cc1ccoc1-c1nnc(CNCCn2cccn2)o1`, -4.902%; to `O=C(NCc1nnc2n1CCC2)N(Cc1ccco1)C1CC1`, 0.3443%.
To `CCC(=O)Nc1cccc(OCC(=O)N2CC=CC2C(C)C)c1` (centres undefined) belongs 89.02%; to `CC(C)(C)c1nccc(N2CCN(C3CCS(=O)(=O)C3)CC2)n1` (centres undefined), -14.65%; to `Cc1nc(C2CCCN(C(=O)c3cnn(C(C)(C)C)c3)C2)no1` (centres undefined), 1.32%.
With `O=C1C(Sc2cnn[nH]2)CCCN1c1ccccc1F` (centres undefined), the “Percent Effect” value stood at -1.507%.
Turning to `CCC(C)Oc1ccc(CNCCNC(C)=O)cc1OC` (centres undefined), the “Percent Effect” value was determined as 123.2%.
To `Cc1cc(=O)n2ncnc2n1CC(O)c1ccc(F)cc1F` (centres undefined) belongs -38.21%; to `OC[C@@H]1CCCN1c1ccc(-c2nc(CCc3ccccc3)no2)cn1`, 1.286%.
With `O=C(C1CCCCC1)N1CCC(n2nc(-c3ccco3)ccc2=O)CC1` the figure was 79.69%; with `CCC(CC)CN1CCCn2nc(CNC(=O)COC)cc2C1`, 4.127%; with `CNS(=O)(=O)Cc1cccc(CNc2ccc(Cl)cn2)c1`, 7.116%.
With `CC[C@H](C)[C@H](N)C(=O)N1CC(=O)c2sc(NC3CCCCC3)nc2C1` the figure was 89.49%; with `CCN1CCN(C(=O)c2cnc(Cc3c(Cl)cccc3Cl)nc2O)CC1`, 1.362%; with `CCCc1cc(=O)[nH]c2nnc(SCC(=O)NCCc3ccccc3)n12`, 12.93%.
For `Cc1ccsc1-c1nc(CN(C)Cc2cc[nH]n2)c(C)o1`, the “Percent Effect” value is 11.99%.
With `Cc1cccc(Nc2nccnc2C2CCCN2CC(N)=O)n1` (centres undefined) the figure was 127.5%; with `O=C(C1CCOCC1)N1CCC2(CC1)CC(Oc1ccccc1)CO2` (centres undefined), 2.022%.
Consider `CCC(C)Sc1ncc(-c2c(C#N)c(N)nc3c2COCC3)cn1` (centres undefined), for which the “Percent Effect” value came out at 95.02%.
To `CCOc1ncnc2c1CCN(C(=O)c1cnccn1)CC2` belongs 5.086%; to `O=C(c1cccs1)N1CCc2ncnc(C3CCOC3)c2CC1` (centres undefined), -39.43%.
To `CC(C)(C)S(=O)(=O)CCNC(=O)c1cnc(-c2ccccc2)nc1` belongs -10.41%.
To `COc1cc(F)ccc1NC(=O)NCCNC(=O)OC(C)(C)C` belongs 3.046%; to `CNc1oc(-c2cc(S(=O)(=O)N3CCCCCC3)c(C)o2)nc1C#N`, 9.909%; to `CNc1nc(C(=O)NCC2CCOc3ccccc3C2)cs1` (centres undefined), 3.092%.
Regarding `CN(C)C[C@H]1OC[C@@H]2CCN(C(=O)c3ccc[nH]3)C[C@@H]21.O=C(O)C(F)(F)F`, the “Percent Effect” value is on record as -11.36%.
To `O=C(CCN1CCCC1)N1CC[C@@H](c2ccc3ccccc3c2)[C@H](O)C1` belongs -4.226%; to `Cc1cccc2[nH]c(C3CCCN3Cc3ccc(CO)o3)nc12` (centres undefined), -7.499%; to `Cc1cnc(C(=O)N2CCCCC2c2nc(C)cs2)cn1` (centres undefined), 81.82%.
With `CC(C)N(C)Cc1cnc2n1CCN(C(=O)Cc1cccs1)C2C.O=C(O)C(F)(F)F` (centres undefined) the figure was 0.7731%; with `COc1ccc2c3c1CN(S(C)(=O)=O)CC3=CC(C)(C)CO2`, 106.6%; with `Cc1nnc(CN2CCCC2c2ccc3c(c2)OCCO3)n1C` (centres undefined), 15.49%.
Turning to `O=C(C1CCOC1)N1CCC(Cn2cc(-c3ccsc3)nn2)CC1` (centres undefined), the “Percent Effect” value was -11.04%.
To `Cc1ccc(NC(=O)CSCc2cccnc2)nc1` belongs 4.357%.
Take `Cc1cc(CN(C)C(=O)CN2CC3(CCNCC3)OC2=O)no1`: the “Percent Effect” value stood at -10.43%.
To `CC(C)CC(NC(=O)c1cnn(C)c1)C(=O)Nc1cc[nH]n1` (centres undefined) belongs -3.159%; to `COc1ccncc1NC(=O)c1[nH]nc(C(C)C)c1Br`, -9.572%; to `CCOc1ccccc1-c1noc(CN2CCCC(O)C2)n1` (centres undefined), -2.765%.
Turning to `CC(C)c1cc(CN(C)C(=O)CN2CCC(C(N)=O)CC2)no1`, the “Percent Effect” value is listed as 136.4%.
To `Clc1ccc(OCCCN2CCOC(Cn3cncn3)C2)cc1` (centres undefined) belongs 88.34%; to `Cc1ccc(C(=O)N2CCCC(NC(=O)C(C)C)C2)c(O)c1` (centres undefined), 9.198%.
To `CN(CC1CC1)C(=O)CN(Cc1cccc(O)c1)C1CCC(O)CC1` (centres undefined) belongs -10.37%; to `Oc1cccc(CNCC2CCCO2)c1` (centres undefined), 10.1%.
Regarding `Cc1cnn(CC2CCCN2C(=O)c2ccc3cc[nH]c3c2)c1` (centres undefined), the “Percent Effect” value is listed as 7.467%.
To `CN(C)CC1CN(Cc2nnc(-c3ccccc3Cl)o2)CCO1` (centres undefined) belongs 1.962%.
To `CC(C)N(C)C(=O)C1=NOC2(CCN(C(=O)c3cccn3C)C2)C1` (centres undefined) belongs 84.53%.
With `Cn1cc(CN2CCC3(C2)CN(Cc2ccsc2)C3)cn1.O=C(O)C(F)(F)F.O=C(O)C(F)(F)F` the figure was -10.11%; with `COc1ccc(OC)c(NC(=O)c2c(C)cn(C)c2CC(=O)O)c1`, 111%; with `CN1CC2(CCCN(CCOCc3ccccc3)C2)OC1=O` (centres undefined), 96.52%.
Turning to `CN1CCCN(C(=O)c2cnsn2)c2cc(Cl)ccc21`, the “Percent Effect” value came to 103.8%.
With `CC(Nc1nc2c(cnn2C)c(=O)[nH]1)c1ccc(F)cc1` (centres undefined) the figure was -20.73%; with `Cc1ccc(CCc2nc(C3CCOC3)no2)o1` (centres undefined), 90.49%; with `Cn1c(CO)nnc1CC1CCN(Cc2ccc(C#N)cc2)CC1`, 25.57%.
With `CN1N=C(C(=O)N2CCCC(CCc3ccccc3F)C2)CCC1=O` (centres undefined) the figure was -18.53%.
With `NC(=O)NC(=O)CCN1C(=O)CC(Cc2ccc(F)cc2)C1=O` (centres undefined) the figure was 2.732%; with `O=C(c1ccc2[nH]nnc2c1)N1C[C@H](O)[C@]2(CCCO2)C1`, 107.9%.
Consider `Cc1nc(CCNC(=O)C2CC(=O)N(C(C)(C)C)C2)sc1Cl` (centres undefined), for which the “Percent Effect” value is -46.08%.
To `O=C(c1ccc2c(c1)COC2)N1CCCN(Cc2cscn2)CC1` belongs 97.01%.
With `CS(=O)(=O)NCCCNC(=O)c1cccnc1O` the figure was -1.609%; with `Cc1ccc(OCC(=O)N(C)Cc2cccc(F)c2)cn1`, 7.779%; with `Cn1cnc2c1CCN(CC(O)c1ccc3c(c1)OCCO3)C2` (centres undefined), 2.698%.
With `O=C1[C@@H]2CCN(CC3CC3)C[C@@H]2OCCN1c1ccsc1` the figure was -4.722%; with `O=S(=O)(c1cc(F)ccc1F)n1cc(Cl)cn1`, 95.85%; with `O=C(C1CCCCN1Cc1nccn1CC(F)(F)F)N1CCCC1` (centres undefined), -10.67%.
As to `COc1ccc(-c2noc([C@@H](C)NC(=O)CC(C)C)c2C(=O)O)cc1`, the “Percent Effect” value is 0.3938%.
With `CC(=O)Nc1ccc2nc(CN(C)Cc3snnc3C)ccc2c1` the figure was 89.45%.
To `Cc1nc(CN(C)C2CCN(Cc3c(C)noc3C)C2)no1` (centres undefined) belongs -3.836%; to `Cc1cc(C)c(CNC(=O)NCCCNc2ccccn2)c(=O)[nH]1`, 5.95%; to `CC(CNc1nccc(C(C)C)n1)Oc1cccnc1` (centres undefined), 15.19%.
To `O=C(c1ccccc1)N1CCC2(CC1)CC(Oc1ccccc1)CO2` (centres undefined) belongs 2.639%.
`O=C(c1cnccn1)N1CC(S(=O)(=O)c2ccc(Cl)cc2)C1`: the “Percent Effect” value worked out at 115.9%.
To `CCC(C)Nc1ccc2c(c1)C1(CCOCC1)C(=O)N2c1ccccc1` (centres undefined) belongs 13.06%; to `CN1CCC(N(Cc2ccccc2)C(=O)c2ccn3ccnc3c2)CC1`, 0.1453%; to `CCN1CCC(c2nc3ccc(NC4CCC4)cn3n2)CC1.O=C(O)C(F)(F)F`, 79.67%.
With `CN(CCc1ccccn1)S(=O)(=O)N1CCCC1c1ccco1` (centres undefined) the figure was 10.93%; with `CCOCCCNC(=O)c1cc(Br)c2c(c1)OCCO2`, -17.45%.
With `Cl.NCC1CCC(c2c(C(=O)NCCO)sc3ccccc23)CC1` (centres undefined) the figure was 105.7%.
On to `CCOc1ccc(CNCCCn2ccnc2)cc1Cl.Cl.Cl`, for which the “Percent Effect” value worked out at 1.454%.
To `COc1ccc(-c2noc(Cn3cnc(C)c3)n2)c(OC)c1OC` belongs 10.58%; to `O=C(NCCCN1CCc2ccccc2C1)c1cccnc1O`, 6.847%.
To `COc1cnc(CN2CC(=O)N(c3ccc(C)cc3)CC2C)cc1O` (centres undefined) belongs 8.35%; to `Cc1cc(F)c(S(=O)(=O)N(C)CCn2cccn2)cc1F`, -6.407%; to `Cc1ccc2c(c1)CN(C(=O)c1cccnc1)C(CN(C)C)CO2.Cl` (centres undefined), 73.73%.
To `Cc1cc(N(C)C)nc(N2CC(n3cccn3)C2)n1` belongs -0.4027%.
In the case of `O=C(O)C(F)(F)F.O=C(O)C(F)(F)F.O[C@H]1CCN(CC2CC2)[C@H]1Cc1ccncc1`, the “Percent Effect” value was 1.351%.
To `Cc1nc2oc(C(=O)N3CCOCC3)c(N)c2c2c1CCCC2` belongs 117.9%.
With `Cc1c(C(=O)O)sc2nc(C(F)(F)F)ccc12` the figure was -2.496%; with `CN(CC(=O)NCC(F)(F)F)C(=O)c1ccc(C(=O)OC(C)(C)C)cc1`, 91.82%; with `CN(C)c1ncc(C(=O)N2C[C@H]3C[C@H](Oc4ccccc4)C[C@H]3C2)cn1`, 125.1%.
To `CC(C)c1ncc(CN2C[C@@H](CN3CCCCC3)[C@@H](CO)C2)cn1` belongs -5.957%; to `CNC(=O)C(C)(C)N1CCC[C@H]1C(=O)NC1CCCC1`, 1.106%.
With `Cc1cccc(CC2COCCN(Cc3nccn3C)C2)n1` (centres undefined), the “Percent Effect” value turned out to be 119.1%.
With `Cc1ccc(C(=O)N2CCN(CCCSCC#N)CC2)cc1F` the figure was 105.3%.
Turning to `O=C(c1cc2c(s1)CCC2)N1CCC(c2cnccn2)CC1`, the “Percent Effect” value was found to be 151.2%.
